Paper PMC5540273 (PLoS ONE, 2017)

What was measured:
Settings in all cases: concentration: 1 μM,replicates: in singlicate; n = 1
PIK3C2G = tested on: PIK3C2G
PIK3CA = tested on: PIK3CA
PIK3CB = tested on: PIK3CB
PIK3CD = tested on: PIK3CD
PIK3CG = tested on: PIK3CG
PIK4CB = tested on: T1, PIK4CB
T1 construct: gene PI4KB

PIKFYVE = tested on: PIKFYVE
PIM1 = tested on: PIM1
PIM2 = tested on: PIM2
PIM3 = tested on: PIM3
PIP5K1A = tested on: PIP5K1A
PIP5K1C = tested on: PIP5K1C
PIP5K2B = tested on: PIP5K2B
PIP5K2C = tested on: T2, PIP5K2C
T2 construct: gene PIP4K2C

PKAC-alpha = tested on: T3, PKAC-alpha
T3 construct: gene PRKACA

PKAC-beta = tested on: T4, PKAC-beta
T4 construct: gene PRKACB

PKMYT1 = tested on: PKMYT1
PKN1 = tested on: PKN1
PKN2 = tested on: PKN2
PLK1 = tested on: PLK1
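Note: KINOMEscan kinase panel screen.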

Row | SMILES | %Inh (PIK3C2G) [%] | %Inh (PIK3CA) [%] | %Inh (PIK3CB) [%] | %Inh (PIK3CD) [%] | %Inh (PIK3CG) [%] | %Inh (PIK4CB) [%] | %Inh (PIKFYVE) [%] | %Inh (PIM1) [%] | %Inh (PIM2) [%] | %Inh (PIM3) [%] | %Inh (PIP5K1A) [%] | %Inh (PIP5K1C) [%] | %Inh (PIP5K2B) [%] | %Inh (PIP5K2C) [%] | %Inh (PKAC-alpha) [%] | %Inh (PKAC-beta) [%] | %Inh (PKMYT1) [%] | %Inh (PKN1) [%] | %Inh (PKN2) [%] | %Inh (PLK1) [%]
1 | COc1cccc(CNC(=O)NC2CCN(c3ccnc(Nc4cc(OC)c(OC)c(OC)c4)n3)C2)c1 (centres unmarked) [GSK1379765] | 0 | 0 | 83 | 35 | 0 | 67 | 0 | 0 | 0 | 0 | 52 | 68 | 14 | 90.3 | 0 | 0 | 8 | 36 | 0 | 0
2 | Cc1n[nH]c2cc(Nc3ccnc(Nc4cccc(CN5CCOCC5)c4)n3)ccc12 [GW682569] | 0 | 3 | 7 | 9 | 6 | 81 | 23 | 0 | 0 | 0 | 57 | 70 | 33 | 71 | 0 | 0 | 0 | 46 | 0 | 0
3 | CN1CCN(CCCNc2nccc(-c3c(-c4ccc(F)cc4)nn4cc(C(N)=O)ccc34)n2)CC1 [GW622475] | 0 | 0 | 0 | 0 | 0 | 0 | 94.2 | 25 | 0 | 8 | 0 | 50 | 12 | 29 | 6 | 1 | 9 | 13 | 0 | 0
4 | CN(c1cccc(CNc2nc(Nc3ccc4c(c3)CC(=O)N4)ncc2C(F)(F)F)c1)S(C)(=O)=O | 0 | 0 | 0 | 0 | 0 | 0 | 31 | 12 | 0 | 3 | 45 | 45 | 90.9 | 46 | 0 | 0 | 5 | 77 | 19 | 0
5 | Cc1cccc(-c2nc(Nc3ccncc3)c3sccc3n2)n1 [GW869641] | 40 | 33 | 28 | 46 | 23 | 31 | 86 | 27 | 3 | 13 | 4 | 61 | 3 | 45 | 25 | 38 | 3 | 1 | 12 | 33
6 | COc1cc(Nc2nccc(N3CCC(NC(=O)c4cccc(C#N)c4)C3)n2)cc(OC)c1OC (centres unmarked) [GSK1379751] | 0 | 0 | 0 | 0 | 0 | 3 | 9 | 0 | 0 | 0 | 0 | 47 | 0 | 94.5 | 0 | 0 | 0 | 0 | 0 | 0
7 | Cl.Cl.NC[C@H](CC1CCCCC1)NC(=O)c1ccc(-c2ccnc3[nH]ccc23)s1 [GSK1581428] | 0 | 0 | 0 | 0 | 0 | 0 | 0 | 0 | 0 | 0 | 47 | 41 | 75 | 25 | 99.7 | 99.9 | 0 | 52 | 99 | 2
8 | CS(=O)(=O)Nc1ccc(-c2ccnc3[nH]ccc23)cc1 [GSK993273] | 3 | 0 | 0 | 8 | 7 | 10 | 0 | 28 | 0 | 12 | 57 | 29 | 55 | 89 | 84 | 85 | 0 | 21 | 18 | 0
9 | CCOC(=O)N1CCC(n2cnc(-c3ccc(F)cc3)c2-c2ccnc(N)n2)CC1 [SB-219952] | 69 | 15 | 0 | 16 | 64 | 59 | 37 | 9 | 0 | 1 | 0 | 32 | 2 | 94.4 | 9 | 36 | 32 | 0 | 8 | 23
10 | c1ccc(Oc2ccc(Nc3ccnc4ccc(-c5ccccn5)cc34)cc2)cc1 [GW407034] | 0 | 0 | 27 | 0 | 0 | 0 | 0 | 9 | 0 | 0 | 6 | 23 | 25 | 28 | 0 | 8 | 11 | 28 | 0 | 0
